High-throughput results as filed in PubChem BioAssay.
MCL1 BIM primary: MCL1-BIM-BH3 interaction inhibition (human). Q07820. GST-MCL1 / FITC-Bim-BH3 fluorescence polarization. inhibition, % at 10.9 µM. hit rate 0.68% among 320,000;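 active = inhibition above the mean inhibition of all tested compounds plus 3 SD, set per campaign, cut at about 40% in these data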;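 note: higher means more loss of mP so more displacement of Bim peptide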
EBV gp42 inh: blocks Epstein-Barr virus glycoprotein 42 binding; hit rate 0.42% among 220,000; Fluorescence polarization binding assay, mP read-out; inhibition, % (tested at 21.74 µM); Q1HVG2; in the data active = inhibition above about 50%
Target sequence (Q1HVG2 whole entry, looked up): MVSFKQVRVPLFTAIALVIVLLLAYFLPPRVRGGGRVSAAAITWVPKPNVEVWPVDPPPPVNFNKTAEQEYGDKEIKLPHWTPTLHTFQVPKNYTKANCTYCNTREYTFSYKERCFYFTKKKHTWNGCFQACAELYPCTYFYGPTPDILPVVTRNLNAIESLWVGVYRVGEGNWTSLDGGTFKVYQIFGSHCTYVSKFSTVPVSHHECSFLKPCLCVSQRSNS
BCLXL inh: blocks human Bcl-xL binding to Bim BH3 peptide; GST-Bcl-xL / FITC-Bim BH3 peptide fluorescence polarization; inhibition, % at 10.9 µM; hit rate 0.7% among 320,000; AID 2129;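 active = inhibition above the mean of all tested compounds plus 3 SD, cutoff set per campaign, cut at about 30% in these data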;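 note: inhibitors lower millipolarization by displacing the labeled peptide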
Target sequence (Q07817 whole entry, looked up): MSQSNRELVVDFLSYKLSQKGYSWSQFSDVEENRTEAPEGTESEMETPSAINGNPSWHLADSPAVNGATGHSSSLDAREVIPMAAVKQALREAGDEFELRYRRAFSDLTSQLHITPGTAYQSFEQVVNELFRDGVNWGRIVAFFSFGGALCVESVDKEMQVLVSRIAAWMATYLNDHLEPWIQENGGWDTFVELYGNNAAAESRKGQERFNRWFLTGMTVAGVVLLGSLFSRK
MEX-5 binding: C. elegans MEX-5 TCR-2 RNA binding activity. MEX-5/FITC-TCR2 RNA binding, fluorescence polarization; stronger effect = lower value. activity score (negative = inhibition of binding), % at 10 µM. hit rate 0.38% among 300,000. AID 1832;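 active = inhibition past about -25% in most replicates, and total fluorescence under double the plate's negative control median, limit read from the data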
E coli Lon inh: inhibits E. coli Lon protease; inhibition, % at 7.94 µM; AID 602123; hit rate 0.42% among 360,000; purified E. coli Lon protease, fluorescence polarization; P0A9M0; in the data active = inhibition above about 13%, passing the limit was not always enough
GLD-1 RNA inh: GLD-1-TGE RNA interaction inhibition (C. elegans) | AID 2280 | hit rate 0.44% among 320,000 | Q17339 | inhibition, % at 5.96 µM | purified GLD-1 + fluorescein TGE RNA, fluorescence polarization;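 active = percent inhibition above a per-plate cutoff, the plate mean of test compounds plus 3 SD, cut at about 30% in these data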
Hits are given with their value; . = inactive; ? = inconclusive; / = no result shown. Hits are enriched below; roughly 1.5% of the tested compounds scored in any of these assays.

SMILES	MCL1 BIM primary	EBV gp42 inh	BCLXL inh	MEX-5 binding	E coli Lon inh	GLD-1 RNA inh
CCOC(=O)C1=C(C)OC(N)=C(C#N)C1c1ccc(C)s1 (configuration not stated)	.	.	30.6	.	.	.
O=C(CN1CCN(S(=O)(=O)c2ccc(Cl)s2)CC1)N1CCOCC1	.	.	.	.	.	.
O=c1[nH]c(Nc2ccccn2)cc2ccccc12	.	/	.	.	.	.
COc1ccc(C(=O)NCCS(=O)(=O)N2CCc3ccccc3C2)cc1	.	/	.	.	.	.
COCCNC(=O)CCC(=O)NNc1nc2ccccc2c2nc(C)nn12	.	.	.	-45	.	.
CC1(C2CCC3C4CCC5CC6(CCC5(C)C4C(=O)CC32C)OCCO6)OCCO1 (configuration not stated)	/	/	/	/	.	/
COc1ccc(/C(O)=C/c2nc3ccccc3n(-c3ccccc3)c2=O)cc1	.	58.6	.	?	.	.
Cc1cc(/C=C2\SC(=S)N(C)C2=O)c(C)n1-c1cccc(O)c1	.	.	.	.	.	.
COc1ccc(N2CCN(C3CCCN(Cc4cccc(OC)c4)C3)CC2)cc1 (configuration not stated)	.	/	.	.	.	.
CC(=O)Nc1ccc(NC2=Nc3ccccc3N3C2=Nc2c(c(C)nn2-c2ccccc2)C3c2ccccc2)cc1 (configuration not stated)	.	70.8	.	.	.	.
COc1ccc(-n2c(C)cc(/C=C3/SC(=S)N(C)C3=O)c2C)cc1	.	61	.	.	.	.
Nc1ccc(-c2cnc3ccccc3n2)cc1	.	/	.	.	.	.
Cc1cccc(CSCC(=O)N2CCN(S(=O)(=O)c3ccccc3C#N)CC2)c1	/	/	/	/	.	/
Oc1c(Br)cc(Br)cc1/C=N/n1c(-c2ccccc2)n[nH]c1=S	.	/	.	.	.	.
Nc1cc2c(cc1[N+](=O)[O-])OCCO2	.	.	.	.	.	.
COc1cc(Cl)cc(/C=N\NC(=O)c2ccc3c(c2)OCO3)c1O	/	/	/	/	.	/
O=C(Nc1ccccc1)c1nn(-c2ccccc2)c(=O)cc1C(F)(F)F	.	.	.	-30	.	.
O=S(=O)(NCCc1c[nH]c2ccccc12)c1ccc(F)cc1	/	/	/	/	.	/
N=c1c(C(=O)NC2CCCCC2)cc2c(=O)n3ccccc3nc2n1Cc1cccnc1	.	/	.	-34.9	.	.
Cc1cc(/C=C2\SC(=S)N(Cc3ccco3)C2=O)c(C)n1-c1ccccc1	.	55	.	.	.	32
Cc1ccc(NC(=O)C(C)Sc2nc(-c3ccccc3)cc(=O)[nH]2)cc1 (configuration not stated)	.	/	.	.	.	.
CCN1/C(=C/c2ccc3cccc(C)c3[n+]2CC)Sc2ccccc21	.	.	.	?	.	47.1
O=C(N/N=C\c1cc([N+](=O)[O-])ccc1N1CCCC1)c1ccccn1	.	.	.	-27.4	.	.
CCNC(=O)c1c(N)sc2c1CCCCC2	.	.	38.7	.	/	.
CC(C)(C)c1ccc(/C=C2\Oc3cc(O)ccc3C2=O)cc1	.	/	.	-27.5	.	.
SMILES	MCL1 BIM primary	EBV gp42 inh	BCLXL inh	MEX-5 binding	E coli Lon inh	GLD-1 RNA inh
C#CCOCCOCCOCCNc1nc(OC)nc(N2CCN(C(=O)[C@H](CCC(=O)O)n3cc(C(N)CO)nn3)CC2)n1 (some centres not stated)	.	/	.	/	.	.
Cc1ccc(C(=O)NN2C(=O)/C(=C/c3cn(C)c4ccccc34)SC2=S)cc1	.	129.7	.	/	.	.
Cc1cccn2c(=O)c3cc(C(=O)NCc4ccco4)c(=N)n(C4CCCC4)c3nc12	.	/	33.6	.	.	.
N#Cc1ccc2ccn(CC(=O)NC3CCCCCC3)c2c1	.	.	.	.	.	.
Cc1ccc(S(=O)(=O)c2cc3c(=O)n4ccccc4nc3n(CCc3ccccc3)c2=N)cc1	.	/	.	-32.4	.	.
CCN(CC)c1ccc2c(c1)C(=O)N(C)C2=O	.	.	.	.	.	.
CCN(CCCCN1C(=O)c2ccccc2C1=O)c1ccc2c(c1)C(=O)N(C)C2=O	48.7	.	38.3	.	.	.
Cc1ccc(C(=O)NN2C(=O)/C(=C/c3cccn3C)SC2=S)cc1	.	.	.	.	.	.
COc1ccc2ccc(OC)c(/C=N/NC(=O)c3cc4ccccc4o3)c2c1	/	/	/	/	.	/
N=c1c(C(=O)NCC2CCCO2)cc2c(=O)n3ccccc3nc2n1Cc1cccnc1 (configuration not stated)	.	.	36.5	-44.4	.	.
COC(=O)c1ccc(OC(=O)/C=C/c2ccco2)cc1	.	/	.	.	.	.
Oc1[nH]c2ccccc2c1N=Nc1ccccc1Cl	/	/	/	/	.	/
COc1cccc(/C(O)=C/c2nc3ccc(C(=O)NCCc4ccc(Cl)cc4)cc3[nH]c2=O)c1	/	106.9	/	-49.0	.	/
Cc1ccc(C)c(N2CCN(C(=O)c3ccc(N4CCCC4=O)cc3)CC2)c1	.	/	130	.	.	.
C[C@@H]1O[C@@H](OC2C(O)C(OCCc3ccc(O)c(O)c3)OC(CO)C2OC(=O)/C=C/c2ccc(O)c(O)c2)[C@H](O)[C@H](O)[C@H]1O (some centres not stated)	.	/	.	-46	/	.
N=c1c(C(=O)NC2CCCCC2)cc2c(=O)n3ccccc3nc2n1CCc1ccccc1	.	/	.	-25.8	.	.
COc1ccccc1NC(=S)NNC(=O)c1cc(C)n(C)n1	.	.	.	-25.8	.	.
COC(=O)C1C(O)CCC2CN3CCc4c([nH]c5ccccc45)C3CC21 (configuration not stated)	42.3	.	37.0	.	.	.
CCN1CCN(c2nc3c(C)cccn3c(=O)c2/C=C(\C#N)S(=O)(=O)c2ccc(C)cc2)CC1	48	.	52	.	.	.
CCC12CCCN3CCc4c(n(c5ccccc45)C(O)(C(=O)OC)C1)C32 (configuration not stated)	.	.	31.5	.	.	.
COCCN(C(=O)COC(=O)Cc1cccc(OC)c1)c1c(N)n(CC(C)C)c(=O)[nH]c1=O	.	/	.	.	.	.
Oc1c(Br)cc(/C=N/n2c(-c3ccccc3)n[nH]c2=S)c(Br)c1O	108.1	/	60.2	-52.0	/	.
O=C(C[C@H]1C[C@@H]2c3cc(NC(=O)c4ccc5c(c4)OCO5)ccc3O[C@@H]2[C@H](CO)O1)NCc1cc(F)ccc1F	/	/	/	/	.	/
Cc1cc(-c2ccccc2C(=O)O)on1	.	.	.	.	.	.
Cc1cc(C)c(C#N)c(SCC(=O)N2CCN(Cc3ccccc3)CC2)n1	.	.	.	.	.	.
C[C@@H]1O[C@@H](OC[C@@H]2O[C@H](Oc3c(-c4ccc(O)cc4)oc4cc(O)cc(O)c4c3=O)[C@@H](O)[C@H](O)[C@H]2O)[C@H](O)[C@H](O)[C@H]1O	/	/	/	/	.	.
CN(C(=O)c1ccc2c(=O)n3c(nc2c1)CCCCC3)c1cccc(Cl)c1	.	/	.	.	.	.
